# Laboratory results taken from PubChem BioAssay AID485344 (National Center for Advancing Translational Sciences (NCATS), 2010).
# Several values for one entry are separate records, joined by “and”; a condition that tells them apart may be missing. Equal entries are not always repeated. Screen size: about 340,000 compounds; about 6,900 (2%) were called active. No stated cut-off is given here; in the data, active means inhibition above about 30%; inactive means below that, where a call was filed. Many of the other results were omitted from the sample, so actives are more common in it than they were.
# Biological target: D(2) dopamine receptor (Homo sapiens) (UniProt P14416)
# Sequence (P14416 whole entry, looked up): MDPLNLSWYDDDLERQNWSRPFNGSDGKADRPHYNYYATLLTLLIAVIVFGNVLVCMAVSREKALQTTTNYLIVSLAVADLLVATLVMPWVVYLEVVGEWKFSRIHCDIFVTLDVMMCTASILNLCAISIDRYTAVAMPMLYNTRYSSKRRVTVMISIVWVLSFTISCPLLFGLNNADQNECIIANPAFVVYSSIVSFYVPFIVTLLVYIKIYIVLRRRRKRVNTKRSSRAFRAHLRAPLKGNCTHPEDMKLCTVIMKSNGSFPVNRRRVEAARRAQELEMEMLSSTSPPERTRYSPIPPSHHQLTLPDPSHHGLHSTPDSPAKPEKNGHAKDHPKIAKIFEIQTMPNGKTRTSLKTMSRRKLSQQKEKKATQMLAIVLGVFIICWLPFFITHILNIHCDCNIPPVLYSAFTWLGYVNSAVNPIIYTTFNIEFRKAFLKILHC
# Assay: HTS Assay for Allosteric Antagonists of the Human D2 Dopamine Receptor: Primary Screen for Antagonists; further: 0% is about no effect
# Settings: HEK293 TREx D2 cells, calcium flux, dopamine EC80; at 10 µM; active compounds read high
# Outline: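 Calcium mobilization kinetics were recorded at 1 s intervals in tetracycline-induced HEK293 T-REx D2 cells, first for 180 s after compound addition and then 180 s after EC80 dopamine.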
row,SMILES,inhibition
1,OC(COCc1ccco1)CN1CCN(c2ccccc2)CC1 (centres undefined),74.4% (active)
2,COc1ccc(OCCCCN2CCC(C)CC2)cc1,7.68% (inactive)
3,CC(=O)N1CCc2c(sc(NC(=O)CCS(=O)(=O)c3ccc(C)cc3)c2C(N)=O)C1,-1.82% (inactive)
4,Cc1cccc(NC(=O)CCN2CC(C)CC(C)C2)c1 (centres undefined),4.5% (inactive)
5,CCN(CC(=O)Nc1cc(Cl)ccc1C)C(=O)CSCc1ccccc1,6.06% (inactive)
6,Cc1c(NC(=S)NC(=O)CCc2ccccc2)c(=O)n(-c2ccccc2)n1C,40.2% (active)
7,CS(=O)(=O)c1ccc2nc(NC(=O)C3C4C=CC(C4)C3C(=O)O)sc2c1 (centres undefined),-4.77% (inactive)
8,COc1ccc(Cl)cc1NC(=O)COc1ccc2c(c1)OCO2,7.9% (inactive)
9,O=C(COc1coc(CN2CCN(c3ccccc3)CC2)cc1=O)Nc1ccccc1F,16.7% (inactive)
10,CCOc1ccccc1C1NC(=O)NC(C)=C1C(=O)OCc1ccco1 (centres undefined),-14.9% (inactive)
11,Cc1ccc([C@@H]2CC=C(C(=O)O)[C@H](c3cccc(Cl)c3)N2S(=O)(=O)c2ccc(C)cc2)cc1,10.4% (inactive)
12,CCCSc1ncccc1C(=O)O,-16.5% (inactive)
13,COc1ccccc1N1CCN(Cc2cc(OC)c3c(c2)OCO3)CC1,85.7% (active)
14,OCC1(CCOc2ccccc2)CCN(Cc2cn[nH]c2-c2ccccc2)CC1,-12.6% (inactive)
15,CS(=O)(=O)c1ccc2nc(NC(=O)C3CCCCC3)sc2c1,30.6% (active)
16,COc1cc(C(=O)N(C)Cc2cccc(OC)c2OC)ccc1OCC(=O)Nc1cccc(C(F)(F)F)c1,-10.9% (inactive)
17,CNCC(O)CN1CCN(c2ccccc2OC)CC1 (centres undefined),-12.4% (inactive)
18,COC(=O)CNS(=O)(=O)c1ccc(OC)cc1,6.78% (inactive)
19,O=C(Nc1ccccc1)c1nnsc1S(=O)(=O)c1ccc(Cl)cc1,35.7% (active)
20,Cc1ccc(C)c(NS(=O)(=O)c2ccc(OCC(=O)NCc3cccnc3)cc2)c1,42.3% (active)
21,CCCCN(CC(=O)NC(C)(C)C)C(=O)C(=O)Nc1ccc2c(c1)OCCO2,64.1% (active)
22,COc1ccc(CN2CC(C(=O)NCCN3CCN(c4ccccc4F)CC3)CC2=O)cc1 (centres undefined),78.4% (active)
23,CC(C)C(=O)Nc1cccc(NC(=O)c2ccc([N+](=O)[O-])cc2Cl)c1,39.3% (active)
24,O=C(c1ccco1)N1CCN(C(=O)c2ccc(COc3ccc(F)cc3)o2)CC1,1.11% (inactive)

row,SMILES,inhibition
1,CC(=O)Nc1cccc(C(=O)OCC(=O)c2ccc3c(c2)OCO3)c1,13.5% (inactive)
2,Cc1cccc(CN2CCC(CNC(=O)Nc3ccc(F)c(Cl)c3)CC2)c1,-7.23% (inactive)
3,Cc1ccnc(NC(=O)C(C)N2C(=O)c3ccccc3C2=O)c1 (centres undefined),-8.26% (inactive)
4,COc1ccc(Cl)cc1NC(=O)CN(C)CC(=O)Nc1ccc2c(c1)OCO2,-18.1% (inactive)
5,CCN(CC)CCn1c2c(c(SCC(=O)Nc3ccc(C(C)C)cc3)nc1=O)CCC2,14.2% (inactive)
6,Clc1ccc(C[n+]2cc(-c3ccc(Cl)cc3)n3c2CCC3)cc1,44.4% (active)
7,CCCCCCOc1ccc(OC(=O)c2cccnc2)cc1,3.26% (inactive)
8,Cc1ccc(/C=N/NC(=S)Nc2cccc(S(=O)(=O)N(C)C)c2)o1,-10.5% (inactive)
9,O=C(CC1SC(N2CCCC2)=NC1=O)Nc1ccc(C(=O)NCCc2ccc(F)cc2)cc1 (centres undefined),-4.16% (inactive)
10,Cc1ccc2oc(=O)c3cnn(CC(=O)N(Cc4ccco4)C4CCCCC4)c3c2c1,32.4% (active)
11,CCC(C)C(N=C1NS(=O)(=O)c2ccccc21)C(=O)N1CCC(C)CC1 (centres undefined),17% (inactive)
12,O=C(Nc1ccccc1N1CCOCC1)c1ccncc1,-22.1% (inactive)
13,CCN(CC(=O)NCc1ccc(Cl)cc1)C(=O)c1c(C)noc1C,30.3% (active)
14,Cc1ccc(CNC(=O)c2cccc3c2C(=O)c2ccc(N4CCC(C)CC4)cc2S3(=O)=O)cc1,-2.45% (inactive)
15,CCCC(=O)Nc1ncnc2c1ncn2[C@@H]1O[C@@H]2OP(=O)(O)OC[C@H]2[C@H]1OC(=O)CCC,-4.97% (inactive)
16,O=C(C[n+]1ccc2c(c1)nnn2-c1ccccc1)c1ccc(Cl)cc1,35.8% (active)
17,CCCn1nc(C(=O)OCc2nc(N)nc(Nc3ccccc3C)n2)c2ccccc2c1=O,6.08% (inactive)
18,COc1ccc(C(=O)OC(C)C(=O)NC2CCCC2)cc1S(=O)(=O)N1CCOCC1 (centres undefined),-6.41% (inactive)
19,COc1ccccc1NC(=O)COc1ccc(C(=O)OCC(=O)N(C(C)C)C(C)C)cc1OC,11.9% (inactive)
20,Cc1cc(C)c(C#N)c(SCC(=O)N(CC(C)C)C2CCS(=O)(=O)C2)n1 (centres undefined),6.67% (inactive)
21,COc1ccccc1OCCNCC(O)COc1cccc2[nH]c3ccccc3c12 (centres undefined),59.1% (active) and 51.5% (active)
22,O=C(COC(=O)c1cc(=O)[nH]c2ccccc12)NCc1cccc(Cl)c1,-19.7% (inactive)
23,OCCC#Cc1ccc(CN2CCN(Cc3ccsc3)C(CCO)C2)cc1 (centres undefined),6.27% (inactive)
24,CCOC(=O)C(=O)Nc1nc(-c2ccccc2)c(CC)s1,8.31% (inactive)

row,SMILES,inhibition
1,C/C(=N\NC(=O)CC(C)C)c1c(C(F)(F)F)[nH]n(-c2nc3ccccc3s2)c1=O,-4.59% (inactive)
2,Cc1cccc(NC(=O)CN2CCN(CC(=O)NCC3(N4CCCCC4)CCCCC3)CC2)c1C,6.75% (inactive)
3,CC(CCc1ccccc1)NC(=O)c1cnc(Cl)c(Cl)c1 (centres undefined),43.2% (active)
4,COc1ccccc1CNC(=O)C1CCN(c2nc3ccccc3o2)CC1,9.79% (inactive)
5,CC(=O)Nc1ccc(NC(=O)C(C)OC(=O)c2ccccc2C(=O)c2ccc(Cl)c([N+](=O)[O-])c2)cc1 (centres undefined),36.3% (active)
6,Cc1ccc(S(=O)(=O)N(CC(O)CN2C(=O)NC(C)(C)C2=O)c2cccc([N+](=O)[O-])c2)cc1 (centres undefined),30.4% (active)
7,COC(=O)c1ccc(COC(=O)CNC(=O)c2cccc(OC)c2)o1,-4.34% (inactive)
8,CC(=O)Nc1ccc(SCC(=O)Nc2ccccc2Oc2ccccc2)cc1,-7.41% (inactive)
9,Cn1nnnc1SCC(=O)Nc1nc2ccccc2s1,5.01% (inactive)
10,Cn1c(SCC(=O)Nc2ccc(Br)cc2F)nnc1-c1ccco1,31% (active)
11,O=C(Nc1ccc2c(c1)OCO2)C1CC1(Cl)Cl (centres undefined),4.68% (inactive)
12,Cc1ccc(NC(=O)CC2S/C(=N/N=C3\CCCc4ccccc43)NC2=O)cc1 (centres undefined),-3.76% (inactive)
13,Cc1nn(CCOc2ccccc2)c(=O)n1-c1ccccc1F,4.74% (inactive)
14,O=C(NC1CCCCC1)c1cc(C2CC2)on1,-9.03% (inactive)
15,O=C(NNC(=S)NCc1ccco1)C(c1ccccc1)c1ccccc1,-2.47% (inactive)
16,CC(=O)Nc1ccc(S(=O)(=O)N2CCC(C(=O)N[C@@H](Cc3ccccc3)C(=O)O)CC2)cc1,-23.4% (inactive)
17,Cc1cc(CNC(=O)c2cccc([N+](=O)[O-])c2)c2ccccc2n1,49.1% (active)
18,Cc1cc(-c2nnc(CCC(=O)NC(c3ccccc3)c3ccccc3)o2)no1,4.61% (inactive)
19,O=C(NC1CCN(Cc2ccccc2)CC1)c1c(F)cccc1F,24.1% (inactive)
20,OCCC1CN(Cc2ccc(Oc3ncccn3)cc2)CCN1CCc1ccccc1 (centres undefined),-20.6% (inactive)
21,Cc1ccc(S(=O)(=O)N(C)C)cc1NC(=O)CN1c2cccc3cccc(c23)S1(=O)=O,37% (active)
22,O=C(COC(=O)Cc1ccc(Br)cc1)Nc1ccc(N2CCOCC2)cc1,22.4% (inactive)
23,CN(CC(=O)Nc1ccc(OC(F)(F)F)cc1)C(=O)C1CCC1,-3.8% (inactive)
24,CCCCC(CCC(=O)Nc1ccc(C(=O)OCC)cc1)C(=O)O (centres undefined),4.1% (inactive)

row,SMILES,inhibition
1,O=C(Nc1ccc(S(=O)(=O)N2CCOCC2)cc1)c1ccc2ncsc2c1,16.7% (inactive)
2,C/C(N)=C(/C#N)C(=O)COC(=O)CNS(=O)(=O)c1ccc(C)cc1,12.5% (inactive)
3,Cc1cccc(-c2oc3ccc(-c4ccc5c(c4)OCO5)cc3c2C#Cc2cncn2C)c1,11.3% (inactive)
4,CCOc1ccccc1NC(=O)CCS(=O)(=O)c1cccc2nsnc12,4.79% (inactive)
5,COc1ccccc1N1CC(C(=O)NCCN2C(=O)S/C(=C\c3cccnc3)C2=O)CC1=O (centres undefined),4.67% (inactive)
6,CCCCN(C(=O)c1nn(C)c(=O)c2ccccc12)c1c(N)n(CCC)c(=O)[nH]c1=O,-7.93% (inactive)
7,Nc1c(N(CCCO)C(=O)C2CCCC2)c(=O)[nH]c(=O)n1Cc1ccccc1,10.6% (inactive)
8,COc1cccc(N2CC(C(=O)Nc3c(C)cccc3C)CC2=O)c1 (centres undefined),-21.9% (inactive)
9,CC(C)OP(=O)(OC(C)C)C(Nc1ccccc1)c1cccc([N+](=O)[O-])c1 (centres undefined),4.68% (inactive)
10,CC(C)C(=O)NCc1cc(-c2ccc(Cl)cc2)no1,41.7% (active)
11,COc1ccc(CNC(=O)CN2C(=O)NC3(CCCc4sccc43)C2=O)cc1 (centres undefined),2.45% (inactive)
12,CCOc1ccc(C(C(=O)NC2CCCC2)N(C(=O)c2snc(C(N)=O)c2N)C2CCCC2)cc1 (centres undefined),-2.16% (inactive)
13,CC(C)C[C@H](NC(=O)Nc1cccc(C(F)(F)F)c1)C(=O)O,7.87% (inactive)
14,COc1cccc(CNC(=O)CCC2CCCN(C(=O)c3ccoc3C)C2)c1 (centres undefined),-10.4% (inactive)
15,CC1CCCN(C(=O)c2cc(-c3ccco3)nc3ccccc23)C1 (centres undefined),-3.9% (inactive)
16,COc1ccc(S(=O)(=O)N2CCOCC2)cc1NC(=O)Cc1coc2cc(C)ccc12,-8.41% (inactive)
17,O=C(CN1CCCCCC1)Nc1ccc(S(=O)(=O)N2CCCCC2)cc1,-6.5% (inactive)
18,CCC(CC)C(=O)N1CCN(c2cccc(C)c2C)CC1,-16.7% (inactive)
19,CCOC(=O)N1CCC(NC(=O)COc2cc(=O)n(C)c3ccccc23)CC1,7.2% (inactive)
20,Nn1c(SCC(=O)Nc2nccs2)nnc1-c1ccco1,3.93% (inactive)
21,NC(=O)NC(CC(=O)NNC(=O)c1ccccn1)c1ccc(Cl)cc1 (centres undefined),35.3% (active)
22,CC(=O)Nc1ccc(N2C(=O)C3C4C=CC(CC4)C3C2=O)cc1 (centres undefined),2.36% (inactive)
